Reference: PubChem BioAssay AID463173 (ICCB-Longwood Screening Facility, Harvard Medical School, 2010)
About 4,300 (8.3%) of roughly 52,000 compounds were called active. This is one part of a sample in which actives are shown more often than they occur. Cut-off read from the data, not from the text of the source: active = survival mostly below about 52% (no sharp cut-off); inactive = mostly above about 56%.

These compounds were tested on DeltatarO mutant (assay: growth inhibition of S. aureus wild type versus tarO mutant, primary screen, teichoic acid synthesis inhibitors, RN4220, OD600 (AID 463173)). Settings: OD600, 18 h, stronger effect = lower value, screened at 18.75 µg/mL (by protocol).

SMILES | survival
COc1ccc(-c2onc(C)c2C)cc1S(=O)(=O)N1CCN(c2ccc(Cl)cc2)CC1 | 64% (inactive)
CCCCCNS(=O)(=O)c1ccc(N2CCCCS2(=O)=O)cc1 | 77% (inactive)
COC(=O)CN1C(=O)CSc2ccc(S(=O)(=O)Nc3cc(C)ccc3C)cc21 | 25% (active)
CN(C)/C=C(\C#N)c1nc2ccccc2[nH]1 | 73% (inactive)
COc1ccc(-c2ccc(-c3noc(-c4cc(OC)cc(OC)c4)n3)c(OC)n2)cc1 | 45% (inactive)
CCCOc1ccc(/C=C/C(=O)Nc2sc3c(c2C(=O)OCC)CCC(C)C3)cc1OC (configuration not stated) | 51% (inactive)
Cc1ccc(NC(=O)CCc2nc3cccnc3n2-c2ccccc2)cc1Cl | 64% (inactive)
Cc1ccc(-c2nc3sc(CCNC(=O)c4ccc(F)c(F)c4)c(C)n3n2)cc1 | 76% (inactive)
Nc1c(C(=O)Nc2ccccc2)sc2nc3c(cc12)CN(Cc1ccccc1)CC3 | 63% (inactive)
O=c1ccnc(NCCc2ccccc2)[nH]1 | 104% (inactive)
Cc1cccc(NC(=O)N2CCC(CN3CCc4ccccc4C3)CC2)c1C | -2% (active)
Cc1ccc(N2C(=O)CCSC23C(=O)N(Cc2ccccc2)c2ccccc23)cc1 (configuration not stated) | 89% (inactive)
Cc1ccc2onc(CNC(=O)Nc3ccccc3C#N)c2c1 | 76% (inactive)
COc1ccc(N2CCN(C(=O)C3CCN(S(=O)(=O)c4cn(C)cn4)CC3)CC2)cc1 | 69% (inactive)
CC(C)c1ccc(NC(=O)C2CCCN(S(=O)(=O)c3cccc4cccnc34)C2)cc1 (configuration not stated) | 71% (inactive)
CC(C)NC(=O)c1ccc(CSc2nc3ccncc3n2Cc2cccc(F)c2)cc1 | 77% (inactive)
Cc1ccc(S(=O)(=O)c2nc(-c3cccs3)oc2SCc2ccc(F)cc2)cc1 | 62% (inactive)
CCc1ccccc1NC(=O)C1CCN(S(=O)(=O)c2cn(C)cn2)CC1 | 93% (inactive)
CCCNC(=O)CCSc1nc(-c2ccc3c(c2)OCO3)cc(C(F)(F)F)n1 | 68% (inactive)
Cc1ccc2c(Sc3ccc(Cl)cc3)c(C(=O)N3CCCCC3)[nH]c2c1 | 85% (inactive)
Cc1cccc(OCc2ccc(-c3nc(C#N)c(N4CCC(C(N)=O)CC4)o3)o2)c1 | 80% (inactive)
CCCCSc1ncc(C(=O)OCC)c(N)n1 | 78% (active)
COc1cc(Cl)c(C)cc1NC(=O)CCc1c(C)nc2cc(-c3cccc(F)c3)nn2c1C | 74% (inactive)
CCC1CN(C(=O)NCc2ccc(C)cc2)c2cc(C)ccc2O1 (configuration not stated) | 54% (inactive)
Cn1cc(S(=O)(=O)c2ccccc2)c(=O)c2cc(F)c(N3CCN(c4ccccc4)CC3)cc21 | 116% (inactive)

SMILES | survival
CC(C)c1ccc2oc(-c3ccc(NC(=O)c4cc5ccccc5o4)cc3)nc2c1 | 48% (inactive)
COc1ccc(-n2c(SCC(=O)NCc3ccccc3)nc3c([nH]c4ccccc43)c2=O)cc1 | 93% (inactive)
CCN1CCc2nc3sc(C(=O)Nc4cccc(Cl)c4C)c(N)c3cc2C1 | 125% (inactive)
Cc1ccccc1NC(=O)c1c(C)oc2ccc(O)c(CN3CCN(C)CC3)c12 | 77% (inactive)
COCCn1c(SCC(=O)c2c(C)[nH]c3ccccc23)nc2cc(C(=O)NC(C)C)ccc2c1=O | 68% (inactive)
O=C(Nc1cccc(C(F)(F)F)c1)Nc1cccs1 | -3% (active)
CN(C(=O)C1CCCN(c2ncnc3c2nc2n3CCCCC2)C1)c1ccccc1F (configuration not stated) | 81% (inactive)
Cc1ccc(NC(=O)c2c(C)oc3nc(C)nc(N4CCCC4)c23)c(C)c1 | 70% (inactive)
COc1ccc(-c2nc3ccccc3s2)cc1NC(=O)COc1ccccc1C | 142% (inactive)
Cc1ccccc1-c1nnc(CN2CCN(c3cccc(C)c3C)CC2)o1 | 61% (inactive)
CN1CCN(C(c2ccccc2)c2sc3nc(-c4ccco4)nn3c2O)CC1 (configuration not stated) | 75% (inactive)
Cc1cc(NC(=O)c2cccs2)cc(-c2nc3cc(Cl)ccc3o2)c1O | 79% (inactive)
Cc1ccc2cccc(NC(=O)COc3ccccc3[N+](=O)[O-])c2n1 | 75% (inactive)
COc1ccc(CNC(=O)COCc2cc(-c3cccs3)on2)cc1 | 107% (inactive)
CCc1cccc(NC(=O)c2nnn(Cc3ccc(SC)cc3)c2N)c1 | 59% (inactive)
COc1ccccc1C(=O)Oc1c(Sc2ccccc2)c(C)nn1C(C)(C)C | 87% (inactive)
Cc1ccc(-n2c(C)cc(/C=C(\C#N)C(=O)Nc3ccc(C)c(C)c3)c2C)cc1 | 48% (inactive)
CCOc1ccc(N2CC(NC(=O)c3ccc(S(=O)(=O)N4CCCC4)cc3)CC2=O)cc1 (configuration not stated) | 87% (inactive)
COc1ccc(Br)cc1C(=O)Nc1ccc(-c2nc3ncccc3o2)cc1C | 41% (inactive)
CCn1cc(C(=O)N2CCN(c3ccccc3F)CC2)c(=O)c2cc(S(=O)(=O)N(C)C3CCCCC3)ccc21 | 79% (inactive)
CCOc1ccc(-c2cnc(NCc3ccc(C(F)(F)F)cc3)n2C)cc1 | -3% (active)
CCOC(=O)c1ccccc1NC(=O)n1ncc2cc(Cl)ccc21 | 85% (inactive)
O=C(CSc1nc(-c2ccco2)cc(C(F)(F)F)n1)Nc1ccccc1 | 102% (inactive)
CCCN(CCC)CCCNC(=O)Cn1ncc2c3ccccc3n(Cc3ccc(F)cc3)c2c1=O | 91% (inactive)
Nc1c(C(=O)c2ccc(F)cc2)sc(Nc2ccccc2F)c1S(=O)(=O)c1ccc(Br)cc1 | 67% (inactive)

SMILES | survival
Cc1ccc(NC(=O)c2ccc3c(O)c(S(=O)(=O)c4ccccc4)c(=O)[nH]c3c2)cc1Cl | 78% (inactive)
CCOC(=O)Cn1c(=O)oc2cc(S(=O)(=O)NCc3ccc(F)cc3)ccc21 | 72% (inactive)
CC(=O)Nc1nonc1-c1nnc(SCC(=O)Nc2ccccc2Cl)n1C | 50% (inactive)
O=C(Nc1cccc(F)c1)C1CCCN(S(=O)(=O)c2cccc3cccnc23)C1 (configuration not stated) | 70% (inactive)
CCOc1ccc(C(=O)c2cn(CC(=O)Nc3ccc(OC)cc3)c3cc4c(cc3c2=O)OCCO4)cc1 | 82% (inactive)
CCCCN(c1ccccc1)c1ncnc2c1cnn2-c1ccc(Cl)cc1 | 87% (inactive)
CN(c1ncnc2c1c(-c1ccccc1)cn2-c1cccc(Cl)c1)C1CCCCC1 | 83% (inactive)
CC(Sc1cn(CCNC(=O)c2ccccc2F)c2ccccc12)c1ccccc1 (configuration not stated) | 42% (active)
COc1cc(C(=O)N2CCC(c3nc4ccccc4s3)CC2)cc(OC)c1OC | 74% (inactive)
OC1CN=C2C=CC=CN2C1 (configuration not stated) | 89% (inactive)
Cc1ccc(Sc2c(C(=O)NCc3cccc(F)c3)[nH]c3ccccc23)cc1 | 72% (inactive)
COc1cccc(-c2nc(S(=O)(=O)c3ccccc3)c(N3CCC(C)CC3)o2)c1 | 50% (inactive)
CCOc1ccc(S(=O)(=O)N(CC(=O)Nc2cccnc2)c2ccccc2)cc1 | 114% (inactive)
CCc1ccc(OCC(=O)Nc2ccc(Cl)c(-c3nc4cc(C)cc(C)c4o3)c2)cc1 | 35% (active)
CCC(CC)C(=O)Nc1nnc(S(=O)(=O)N2CCc3ccccc32)s1 | 73% (inactive)
Cc1ccc(OCC(=O)Nc2c(Cl)ccc3nsnc23)cc1C | 71% (inactive)
COc1ccc(NC(=O)CN2CCCN(Cc3ccc(Cl)cc3)S2(=O)=O)cc1Cl | 60% (inactive)
CN(C)c1ccc(NC(=O)CSc2nc(-c3ccco3)cc(C(F)(F)F)n2)cc1 | 65% (inactive)
CC(C)NC(=O)c1ccc(-n2c(-c3ccccc3)cc3c2CCCCC3)cc1 | 108% (inactive)
CC(=O)c1cccc(NC(=O)c2cc3c(s2)-c2c(C)cccc2OC3)c1 | 120% (inactive)
CCc1ccc2[nH]c(=O)c(CNC3CCCC3)cc2c1 | 86% (inactive)
CC(C)c1ccc(NC(=O)c2ccc(F)c(S(=O)(=O)N3CCCC3)c2)cc1 | 74% (inactive)
Cc1ccc(Nc2cc(C)c(C#N)c3nc4ccccc4n23)c(C)c1 | 38% (active)
Cc1cccc(Cn2nnc3c(=O)[nH]c(C4CCCN(C(=O)c5ccc(C(C)(C)C)cc5)C4)nc32)c1 (configuration not stated) | 18% (active)
Cc1ccc(-c2nnn3c2nc(NCC(C)c2ccccc2)c2ccccc23)cc1 (configuration not stated) | 91% (inactive)

SMILES | survival
O=C(CN1C(=O)COc2ccc(Cl)cc21)Nc1ccc(F)cc1 | 67% (inactive)
COc1ccc(C2C(=O)N(C3CCC(C)CC3)CC(=O)N2C2CCCCC2)cc1OC (configuration not stated) | 76% (inactive)
Cc1nc(CC(=O)Nc2ccc(C)c(C)c2)cs1 | 40% (active)
CC(=O)N1CCc2cc(Br)cc(S(=O)(=O)CCC(=O)Nc3ccc(C)cc3Cl)c21 | 47% (active)
COc1ccc(CCNC(=O)c2cc3c(=O)[nH]c4ccc(C)cc4c3s2)cc1OC | 64% (inactive)
CCOc1ccc(-c2nn(CC(=O)NC3CCCCC3)c3c2cnc2ccc(C)cc23)cc1 | 107% (inactive)
CCOC(=O)CSc1ncnc2sc3c(c12)CCC3 | 96% (inactive)
COc1ccc(-c2ccc(Nc3ccc(C(=O)N4CCCCCC4)cc3)nn2)cc1 | 71% (inactive)
Cc1cccc2nc(-c3cccc(NS(=O)(=O)c4ccccc4)c3)cn12 | 35% (active)
CCN1CCN(CCC(=O)Nc2ccc3c(c2)CCC3)CC1 | 95% (inactive)
CCC1CN(C(=O)Nc2cccc3c2CCCC3)c2cc(Cl)ccc2O1 (configuration not stated) | 44% (active)
COc1ccc(NC(=O)c2sc3nc(-c4cc5ccc(OC)cc5oc4=O)[nH]c(=O)c3c2C)cc1 | 46% (active)
CCN1CCN(c2cc3c(cc2F)c(=O)c(S(=O)(=O)c2cc(C)cc(C)c2)cn3CC)CC1 | -1% (active)
COc1cc(NS(=O)(=O)c2cnc(N)nc2)cc(OC)c1 | 76% (inactive)
Cc1ccc(CCNC(=O)c2oc(=O)c3ccccc3c2-c2ccc(C)cc2)cc1 | 28% (active)
Cc1cc(C)cc(NC(=O)c2cc(S(=O)(=O)NCCC3=CCCCC3)ccc2F)c1 | 67% (inactive)
CCn1c(C(=O)NCc2cc(Br)ccc2OC)cc2oc3ccccc3c21 | 67% (inactive)
CC(Oc1ccccc1)C(=O)Nc1ccccc1C(=O)OCc1cc(=O)n2nc(C(C)C)sc2n1 (configuration not stated) | 83% (inactive)
CC(=O)Nc1c(C)nn(-c2ccccc2)c1N1CCC(C(=O)Nc2ccc(C)cc2Cl)CC1 | 72% (inactive)
COc1ccc(-c2noc(CN3CCN(c4cccc(Cl)c4)CC3)n2)cc1 | 13% (active)
COc1ccccc1NC(=O)c1cc2c(n(-c3ccc(C)cc3)c1=O)CC(C)(C)CC2=O | 45% (active)
COc1ccccc1CNC(=O)CN1C(=O)CCCc2ccccc21 | 94% (inactive)
